# From PubChem BioAssay (NCATS)
# Values joined by “and” are separate entries in the source; they are usually repeats but may differ in a detail not shown here. Identical values can stand only once. Results filed as inconclusive are left out. Entries that show only a call come without a potency. Where a structure was tested more than once in an assay, its records may differ in their call. Active and inactive are the calls of the source. Unless noted, the call rests on the fitted dose curve; in most records, active means well fitted curve in either direction with a large enough effect (not every such curve was filed as active); inconclusive means small, poorly fitted or top-dose-only effect, or another doubt; inactive means flat fitted curve, though single readings scatter.
# Experiments:
# [1] = AP1 Signaling Pathway (AID 357);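 further: ME-180 reporter cells stimulated with EGF at its EC50 level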
# How it was run: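 AP-1-bla ME-180 cells, Opti-MEM + 0.5% dialyzed FBS, plated overnight 37 °C. Cpd titration + EC50 EGF, 5 h 37 °C. CCF4 2.5 h RT; ex 405, em 460/530 ratio → %activity, AC50.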
# [2] = molecular target: Cytochrome P450 1A2 (Homo sapiens) (UniProt P05177); test: p450-cyp1a2 (AID 410; calls by dose curve; further: potency means the concentration at half of the fitted maximal effect)
# Sequence of Cytochrome P450 1A2 (Homo sapiens) (P05177 whole entry, looked up): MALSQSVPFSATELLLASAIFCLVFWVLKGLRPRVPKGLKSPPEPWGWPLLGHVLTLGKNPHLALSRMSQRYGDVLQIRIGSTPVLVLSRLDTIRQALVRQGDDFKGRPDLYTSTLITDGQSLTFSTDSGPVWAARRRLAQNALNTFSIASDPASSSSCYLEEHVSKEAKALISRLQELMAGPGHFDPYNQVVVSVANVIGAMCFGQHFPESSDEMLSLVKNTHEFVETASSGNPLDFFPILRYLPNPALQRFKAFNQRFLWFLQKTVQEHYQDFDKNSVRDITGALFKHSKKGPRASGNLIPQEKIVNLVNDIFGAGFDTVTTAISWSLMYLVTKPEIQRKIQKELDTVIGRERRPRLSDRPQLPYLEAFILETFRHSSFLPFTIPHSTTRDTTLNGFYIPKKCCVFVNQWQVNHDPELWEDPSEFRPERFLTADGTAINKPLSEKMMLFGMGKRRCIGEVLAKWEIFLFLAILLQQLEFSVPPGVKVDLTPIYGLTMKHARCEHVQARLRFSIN
# How it was run: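 Luminescent demethylation readout: Luciferin-ME (100uM, equal to Km) turned over by 20nM CYP1A2 for 60 min at room temperature after NADPH regeneration addition, following 10 min compound preincubation. Normalization used 57 uM furafylline as full inhibition.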
# [3] = NFAT Signaling Pathway (AID 444); details: Jurkat NFAT-bla M1, carbachol, beta-lactamase ratio, 5 h; at 38 µM (top of the series) unless noted;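 further: carbachol stimulus at about its EC50 of 1 µM final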
# How it was run: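 Read-out: CCF4 FRET ratio (460 nm/530 nm) after 1 h RT dye loading, used for %activity and AC50 from titration series. Cells: Jurkat NFAT-β-lactamase/M1 line, treated with compound plus 1 uM carbachol for 5 h, 37 °C.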
# [4] = Cell Viability - BJ (AID 421; calls by dose curve;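 further: potency means the concentration at half of the fitted maximal effect; cells exposed to compound for 40 hours at 37 °C before readout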); details: BJ fibroblast viability, qHTS
# How it was run: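 Cytotoxicity as drop in intracellular ATP (CellTiter-Glo, 20 min RT) after 40 hr compound exposure of BJ fibroblasts at 37 °C. Titrations scaled between DMSO and 100 uM tamoxifen, Hill-fitted for AC50.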
# [5] = Cell Viability - Jurkat (AID 426;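 active means dose-dependent loss of cell ATP signal giving a full or clear fitted curve, ranked by lower potency value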;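 further: potency means the concentration at half of the fitted maximal effect; cells exposed to compound for 40 hours at 37 °C before ATP read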); details: qHTS
# How it was run: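 Cytotoxicity taken as drop in cellular ATP (CellTiter-Glo luminescence, 20 min room temperature) after 40 hr, 37C treatment of 5000 Jurkat Clone E6-1 cells per well; concentration-response fitted with Hill equation for AC50.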
# [6] = Cell Viability - Hek293 (AID 427;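 active means compounds whose dose-response curve shows a full or clear partial loss of cell viability, called from curve shape rather than a numeric limit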;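 further: potency means the concentration at half of the fitted maximal effect; cells exposed to compound for 40 hours at 37 °C before reading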); details: qHTS
# How it was run: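 Luminescent ATP content (CellTiter-Glo, 20 min at room temperature) was measured after a 40 hr, 37 °C compound exposure of HEK293 cells. AC50 values came from Hill-equation fits of qHTS concentration-response data normalized to DMSO and 100 uM tamoxifen.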
# [7] = Cell Viability - HepG2 (AID 433; calls by dose curve;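 further: potency means the concentration at half of the fitted maximal effect; cells exposed to compound for 40 hours; potency for ATP loss meaning cytotoxicity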); details: qHTS
# How it was run: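 ATP luminescence (CellTiter-Glo) after 40 h compound exposure, 37 °C, HepG2, 1500 cells/well, complete medium. Normalized: DMSO = basal, 100 uM tamoxifen = 100% inhibition. AC50 via standard Hill equation.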
# [8] = Cell Viability - MRC5 (AID 434; calls by dose curve;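 further: potency means the concentration at half of the fitted maximal effect; cells exposed to compound for 40 hours at 37 °C; potency reflects cytotoxicity seen as loss of intracellular ATP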); details: MRC5 lung fibroblast viability, qHTS
# How it was run: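 AC50 values come from Hill-equation fits of intracellular ATP loss, measured by CellTiter-Glo luminescence. Normal lung fibroblasts (MRC5) had 40 hr compound treatment at 37 C, normalized between DMSO and 100 uM tamoxifen.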
# [9] = Cell Viability - SK-N-SH (AID 435; calls by dose curve; further: potency means the concentration at half of the fitted maximal effect); details: SK-N-SH neuroblastoma cell viability qHTS
# How it was run: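 CellTiter-Glo ATP luminescence, 20 min RT read; cells pre-plated 5 hr, compound 40 hr at 37 °C, 1500 cells/well, complete medium. Normalized DMSO = 0, 100 uM tamoxifen = 100% inhibition; Hill-fit AC50.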
# [10] = molecular target: Lysosomal acid glucosylceramidase (Homo sapiens) (UniProt P04062); test: Glucocerebrosidase-p2 (AID 348; in the data active means potency below about 10 µM; further: potency means the concentration at half of the fitted maximal effect); details: purified GBA, blue fluorogenic substrate, 40 min
# Sequence of Lysosomal acid glucosylceramidase (Homo sapiens) (P04062 whole entry, looked up): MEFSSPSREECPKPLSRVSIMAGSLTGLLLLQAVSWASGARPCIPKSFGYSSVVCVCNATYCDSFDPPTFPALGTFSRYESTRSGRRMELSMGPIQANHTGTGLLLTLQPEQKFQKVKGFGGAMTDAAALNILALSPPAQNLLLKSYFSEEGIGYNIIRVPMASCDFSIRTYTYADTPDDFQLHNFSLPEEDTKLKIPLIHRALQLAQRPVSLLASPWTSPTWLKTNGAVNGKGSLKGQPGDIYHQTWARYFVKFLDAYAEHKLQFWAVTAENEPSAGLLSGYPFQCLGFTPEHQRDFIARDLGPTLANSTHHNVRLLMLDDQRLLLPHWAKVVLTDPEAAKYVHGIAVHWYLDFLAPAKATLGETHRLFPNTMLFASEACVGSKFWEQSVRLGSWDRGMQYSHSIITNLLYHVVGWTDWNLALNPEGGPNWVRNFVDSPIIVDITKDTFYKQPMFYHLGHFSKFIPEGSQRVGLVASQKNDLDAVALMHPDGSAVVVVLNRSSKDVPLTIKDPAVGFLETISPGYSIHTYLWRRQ
# How it was run: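 Normal human glucocerebrosidase (0.2 nM) with blue fluorogenic substrate (80 uM final) in citrate/phosphate pH 5.9 with 10mM sodium taurocholate, 0.01% tween-20; 40 min RT, NaOH/glycine stop; fluorescence Ex 365/Em 440; AC50 from a titration from 0.6 nM upwards.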
smiles,measurement,setting,value
CCC1(C)CC(=O)NC(=O)C1,outcome,[1],inactive
same,Potency,[2],inactive
same,"activity change, negative = inhibition",[3],-6.48% [at 17.2 µM] (inactive)
CN(N=O)c1ccc(O)c(O)c1,outcome,[1],inactive
same,Potency,[2],inactive
same,"activity change, negative = inhibition",[3],0.97% (inactive)
C[C@H](N)CN1CCc2ccc(Br)cc21,outcome,[1],inactive
COc1ccc(OC)c(C(O)C(C)N)c1 (stereo not given),outcome,[1],inactive
NCCCP(=O)(O)O,outcome,[1],inactive
same,Potency,[2],inactive
same,"activity change, negative = inhibition",[3],-4.18% (inactive)
C[C@@H](Cc1ccccc1)NCCC(c1ccccc1)c1ccccc1,outcome,[1],inactive
CCCn1c(C)c(C(=O)c2ccc3ccccc3c2)c2ccccc21,outcome,[1],inactive
C[N+]1(C)CCN(c2ccccc2)CC1,outcome,[1],inactive
Nc1ccc(CCN2CCN(c3cccc(C(F)(F)F)c3)CC2)cc1,outcome,[1],inactive
O=C1C=CC(=O)C=C1,outcome,[1],inactive
same,Potency,[2],inactive
same,Potency,[4],> 92 µM (inactive)
same,Potency,[5],31.4 µM (active)
same,Potency,[6],> 92 µM (inactive)
same,Potency,[7],> 92 µM (inactive)
same,Potency,[8],> 92 µM (inactive)
same,Potency,[9],> 92 µM (inactive)
same,"activity change, negative = inhibition",[3],-3.4% (inactive)
O=c1c2ccccc2[se]n1-c1ccccc1,outcome,[1],inactive
Cc1[nH]c2ccc(O)cc2c1CCN,outcome,[1],inactive
same,Potency,[2],31.6 µM (active)
same,"activity change, negative = inhibition",[3],10.3% (inactive)
C[N+]1(C)[C@@H]2CC[C@H]1CC(OC(=O)c1c[nH]c3ccccc13)C2 (stereo not given in full),outcome,[1],inactive
CC(C)(C)c1cc(O)ccc1O,Potency,[10],> 11.4 µM (inactive)
same,"activity change, negative = inhibition",[1],7.46% [at 7.69 µM] (inactive)
same,Potency,[4],> 92 µM (inactive)
same,Potency,[6],> 92 µM (inactive)
same,Potency,[7],> 92 µM (inactive)
same,Potency,[8],> 92 µM (inactive)
same,Potency,[9],> 92 µM (inactive)
same,"activity change, negative = inhibition",[3],-2.58% [at 7.69 µM] (inactive)
NNC(=O)c1ccc(O)cc1,outcome,[1],inactive
same,Potency,[2],inactive
same,"activity change, negative = inhibition",[3],-6.3% (inactive)
CCCN(CCC)C1Cc2cc(OC)c(OC)cc2C1,outcome,[1],inactive
C[C@@H]1[C@@H]2Cc3ccc(O)cc3[C@@]1(C)CCN2CC1CC1,outcome,[1],inactive
O=C(O)c1cc[c]([Hg][Cl])cc1,outcome,[1],inactive
C[C@@H]1O[C@H](C[N+](C)(C)C)CS1,outcome,[1],inactive
O=[N+]([O-])c1ccc2nc(N3CCNCC3)ccc2c1,outcome,[1],inactive
same,Potency,[2],2 µM (active)
same,"activity change, negative = inhibition",[3],4.11% (inactive)
CCCN1CCc2cc(O)cc3c2[C@H]1Cc1ccc(O)c(O)c1-3,outcome,[1],inactive
CCC(=O)O[C@@](Cc1ccccc1)(c1ccccc1)[C@@H](C)CN(C)C,outcome,[1],inactive
same,Potency,[2],inactive
same,"activity change, negative = inhibition",[3],-25.8% [at 17.2 µM] (inactive)
CN1[C@@H]2CC[C@H]1CC(OC(=O)C1C=Nc3ccccc31)C2 (stereo not given in full),outcome,[1],inactive
Cc1c2ccncc2c(C)c2c1[nH]c1ccccc12,outcome,[1],inactive
CCCCCCC(C)(C)c1ccc([C@@H]2C[C@H](O)CC[C@H]2CCCO)c(O)c1,outcome,[1],inactive
CCS(=O)(=O)Nc1cccc(C(=C2CCCCC2)c2cnc[nH]2)c1,outcome,[1],inactive
same,Potency,[2],0.316 µM (active)
same,"activity change, negative = inhibition",[3],4.67% (inactive)
CCCN(CCC)[C@H]1CCc2c(F)ccc(O)c2C1,outcome,[1],inactive
Cc1sc2ccccc2c1CC1=NCCN1,outcome,[1],inactive
same,Potency,[2],2.51 µM (active)
same,"activity change, negative = inhibition",[3],-16.3% (inactive)
CCCN(CCC)[C@@H]1CCc2cccc(O)c2C1,outcome,[1],inactive
same,Potency,[2],inactive and 31.6 µM (active)
same,"activity change, negative = inhibition",[3],-1.36% (inactive)
NCCc1c[nH]c2ccc(C(N)=O)cc12,outcome,[1],inactive
same,Potency,[2],6.31 µM (active) and 1.26 µM (active)
same,"activity change, negative = inhibition",[3],4.42% (inactive)
C[N+](C)(C)CC#CCN1CCCC1=O,outcome,[1],inactive
c1cc2c(c(NC3=NCCN3)c1)CCCC2,Potency,[10],> 11.4 µM (inactive)
same,"activity change, negative = inhibition",[1],7.07% [at 7.69 µM] (inactive)
same,"activity change, negative = inhibition",[3],-5.58% [at 7.69 µM] (inactive)
Clc1cc(I)cc(Cl)c1NC1=NCCN1,outcome,[1],inactive
same,"activity change, negative = inhibition",[3],-4.12% (inactive)
CCCN(CCC)CCc1ccc(O)c(O)c1,outcome,[1],inactive
same,"activity change, negative = inhibition",[3],-10.2% (inactive)
